Values joined by “and” are separate entries in the source; they are usually repeats but may differ in a detail not shown here. Identical values can stand only once. Active and inactive are the calls of the source.
Key:
[1] = molecular target: Albumin (Bos taurus) (UniProt P02769); test: bovine serum albumin binders on microarray, profiling panel, artefact control for SMM control protein annotation, biochemical, small-molecule microarray, Alexa647 label, 635/667 nm fluorescence (AID 1118); conditions: BSA-A647 binding, fluorescence 635 nm, higher = more signal;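 note: score merges 667 nm emission intensity and signal-to-noise per printed compound spot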
Chain of Albumin (Bos taurus) (P02769 whole entry, looked up): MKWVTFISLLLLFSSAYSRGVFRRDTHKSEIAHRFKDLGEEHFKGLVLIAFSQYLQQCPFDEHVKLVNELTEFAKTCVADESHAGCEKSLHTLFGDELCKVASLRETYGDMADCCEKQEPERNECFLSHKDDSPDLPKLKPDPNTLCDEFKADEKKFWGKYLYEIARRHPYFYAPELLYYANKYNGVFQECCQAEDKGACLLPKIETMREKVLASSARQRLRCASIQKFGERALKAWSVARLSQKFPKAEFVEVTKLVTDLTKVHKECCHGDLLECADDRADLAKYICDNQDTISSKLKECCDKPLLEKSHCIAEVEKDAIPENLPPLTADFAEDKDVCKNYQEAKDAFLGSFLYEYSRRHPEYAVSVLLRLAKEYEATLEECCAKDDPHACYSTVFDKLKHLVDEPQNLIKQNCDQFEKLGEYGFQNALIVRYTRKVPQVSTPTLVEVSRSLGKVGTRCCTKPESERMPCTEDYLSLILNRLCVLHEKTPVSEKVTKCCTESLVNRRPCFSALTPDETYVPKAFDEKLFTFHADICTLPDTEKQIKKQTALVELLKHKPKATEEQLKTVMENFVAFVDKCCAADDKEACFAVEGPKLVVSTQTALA

[2] = small-molecule microarray binders of probe aXIP, primary screen, biochemical, NeuroSMM set, 635/667 nm fluorescence (AID 1119); conditions: higher = more signal, called active from +8 up or from −8 down;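 note: probe is the protein aXip251-270 applied at 1 µg/mL to compound-printed slides; binding of probe to printed compounds measured as 667 nm fluorescence plus signal to noise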
[3] = small-molecule binders of probe aNOTCH3, primary screen, biochemical, small-molecule microarray, 635/667 nm fluorescence (AID 1120); conditions: higher = more signal;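 note: probe is a biotin-tagged antibody raised against NOTCH3 rather than NOTCH3 protein; score merges spot fluorescence near 667 nm with spot signal to noise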
[4] = small-molecule binders of probe aNOTCH2, primary screen, biochemical, small-molecule microarray, 635/667 nm fluorescence (AID 1121); conditions: higher = more signal;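 note: score merges feature fluorescence read at 667 nm with its signal to noise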
[5] = molecular target: Carbonic anhydrase 2 (Homo sapiens) (UniProt P00918); test: CAII small-molecule binders, profiling panel, biochemical, small-molecule microarray, Alexa647-labelled CAII (AID 1122); conditions: CAII-A647 binding fluorescence, higher = more signal
[6] = COS7 lysate on small-molecule microarray, probe aHis, 635 nm (AID 1123); conditions: COS7 cell lysate, fluorescence, higher = more signal;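 note: z-score combines 667nm fluorescence intensity with signal-to-noise per printed compound spot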
[7] = compound binding in COS7 lysate, probe aLAP1, primary screen, cell lysate, small-molecule microarray (AID 1124); conditions: probe aLAP1, fluorescence, higher = more signal;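 note: lysate comes from COS7 cells expressing LAP1 and is applied at 0.3 µg/mL; score merges spot fluorescence near 667 nm with signal-to-noise over triplicate slides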
[8] = system: Sam68 (KHDRBS1); test: Sam68 small-molecule binders, primary screen, biochemical, small-molecule microarray, 635 nm fluorescence (AID 1125); conditions: small-molecule microarray binding, higher = more signal;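 note: score merges 667 nm channel intensity with signal to noise over triplicate slides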
[9] = system: Chordin-like protein 2 (CHRDL2); test: CHRDL2 small-molecule binders, primary screen, biochemical, small-molecule microarray, 635 nm fluorescence (AID 1126); conditions: small-molecule microarray binding, fluorescence 635 nm; higher = more signal;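 note: printed compound slides probed with Chrdl2 protein at 4 µg/mL for 1 h at 4 C; score merges 667 nm emission intensity with signal to noise over three replicate slides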
[10] = molecular target: Concanavalin-A (Canavalia ensiformis) (UniProt P02866); test: ConA small-molecule binders, primary screen, artefact control for SMM control protein annotation, biochemical, small-molecule microarray, Alexa647 label, 635 nm (AID 1127); conditions: ConA-A647 binding fluorescence, higher = more signal;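 note: z combines 667 nm emission intensity with signal-to-noise across three replicate slides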
Chain of Concanavalin-A (Canavalia ensiformis) (P02866 whole entry, looked up): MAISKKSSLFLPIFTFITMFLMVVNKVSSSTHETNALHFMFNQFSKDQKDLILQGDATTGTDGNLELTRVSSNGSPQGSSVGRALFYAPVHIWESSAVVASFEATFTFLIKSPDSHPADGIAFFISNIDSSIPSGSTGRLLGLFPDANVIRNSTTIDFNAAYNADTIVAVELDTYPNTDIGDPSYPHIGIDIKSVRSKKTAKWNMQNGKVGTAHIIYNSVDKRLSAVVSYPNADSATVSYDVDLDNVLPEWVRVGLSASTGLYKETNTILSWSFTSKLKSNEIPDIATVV

Row | SMILES | composite z-score [1] | composite Z-score [2] | composite z-score [3] | composite z-score [4] | composite z-score [5] | composite z-score [6] | composite z-score [7] | composite z-score [8] | composite z-score [9] | composite z-score [10]
1 | CC(C)CCN1CCc2nc(-c3ccccc3)c3c(c2C1)CO[C@@H](C)C3 | 0.69 | -0.835 (inactive) | -0.0362 | -0.16 | 0.15 | 0.463 | -0.616 | 1.06 | 0.656 | 0.263
2 | CC(=O)OC[C@H]1O[C@H](C#CC(C)(C)C)C=C[C@@H]1OC(C)=O | 0.895 | -0.0921 (inactive) | 0.116 | -0.0649 | 0.813 | 1.6 | 0.164 | 1.22 | 0.411 | 1.09
3 | CCCNC(=O)OC[C@H]1O[C@H](CCON=C(C)CCC(=O)OC[C@H]2O[C@H](C#Cc3ccccc3)C=C[C@@H]2Oc2ccc(C)cc2)C=C[C@@H]1Oc1ccc(OC)cc1 | -0.22 | 0.212 (inactive) | -0.158 | -0.141 | -0.29 | -0.324 | -0.141 | -1.22 | -0.288 | 0.154
4 | C=CCN(CCCC)C(=O)C1N(CCCCCCO)C(=O)C2C(C(=O)O)C3C=CC21O3 (stereo not given) | -1.52 and -1.4 | 0.0063 (inactive) and 0.131 (inactive) | -0.555 and -0.323 | -0.222 and -0.185 | 0.913 and 0.938 | -0.809 and 0.159 | 0.861 and 0.0304 | -0.243 and -0.577 | -1.56 and -3.19 | -2.11 and -0.791
5 | C=C[C@@H](OC)[C@H](O)c1ccc(OCCO)cc1 | -0.128 and 0.397 | -0.158 (inactive) and -0.292 (inactive) | -0.323 and -0.465 | -0.227 and -0.142 | 0.831 and 0.847 | -0.236 and -0.474 | 1.48 and -0.402 | -0.352 and -1.38 | -0.866 and -1.44 | -1.26 and -1.04
6 | CCN1C(=O)[C@H]2[C@H]3[C@H](O)[C@H](O)CC(=NOC)[C@@H]3CC[C@H]2C1=O | -0.311 | -0.791 (inactive) | 0.0297 | -0.0681 | -0.317 | -0.417 | -0.375 | -0.478 | 0.508 | -0.0569
7 | C=C[C@H](OC)[C@@H](O)c1ccc(O)c(F)c1 | 0.0861 and -0.58 | -0.244 (inactive) and 0.209 (inactive) | -0.592 and -0.454 | -0.239 and -0.225 | 0.274 and -0.771 | -0.541 and -0.37 | -0.474 and -0.637 | -1.1 and -1.43 | -2.38 and -1.91 | -1.97 and -1.23
8 | CC(CO)N1C(=O)[C@@H]2C3C(=O)OCCC=C[C@H]3OC23C=CCN(Cc2ccccc2)C(=O)[C@@H]13 (stereo not given in full) | -0.561 and -0.652 | 0.0931 (inactive) and -0.171 (inactive) | -0.207 and -0.136 | -0.174 and -0.133 | 0.84 and 0.944 | -0.205 and 0.481 | 0.716 and 0.0818 | -0.0818 and -0.239 | -0.927 and -0.898 | -1.3 and -1.38
9 | COC(=O)C1=C(C)N(Cc2ccccc2)C2=C3C(=O)N(C)C(=O)[C@@H]3[C@@](O)(C(=O)OC)C(=O)N2[C@@H]1c1ccccc1 | 0.0056 and 0.0685 | 0.204 (inactive) and -0.12 (inactive) | 0.134 and -0.101 | -0.151 and -0.0619 | 0.422 and -0.123 | -0.332 and -0.0088 | 1.36 and 0.499 | -0.239 and 0.267 | 0.37 and 0.38 | 0.17 and 0.178
10 | C=C[C@H](OC)[C@@H](O)c1ccc(OCCO)cc1 | -1.69 and -0.599 | 0.459 (inactive) and -0.239 (inactive) | -0.437 and -0.465 | -0.248 and -0.242 | 0.934 and 0.835 | -0.358 and -0.494 | 0.581 and -0.234 | -0.924 and -0.595 | -2.3 and -0.674 | -2.17 and -0.715
11 | CCCC[C@@H]1CN2[C@@H](CC[C@@H](C)[C@@H]2c2ccc(Br)cc2)C(=O)O1 | 0.604 and 0.712 | 0.548 (inactive) and 0.14 (inactive) | 0.0293 and -0.0219 | -0.104 and -0.164 | 0.284 and 0.282 | 1.22 and 0.595 | -0.0028 and 0.498 | 1.1 and 0.929 | 0.306 and 0.0739 | 0.402 and 0.987
12 | CC(C)=CCCC(C)=CCON=C1C[C@@H](O)[C@@H](O)[C@@H]2[C@@H]3C(=O)N([C@@H](C)c4ccccc4)C(=O)[C@@H]3CC[C@H]12 | 0.799 | -0.501 (inactive) | -0.0048 | 0.296 | 0.206 | 1.37 | 0.308 | 1.12 | 1.03 | 0.0996
13 | C=CCN(CCCCC)C(=O)C(c1cccs1)N(C(=O)/C=C\C(=O)O)c1c(Cl)cccc1CO (stereo not given) | -0.678 and -0.603 | -0.798 (inactive) and 0.414 (inactive) | -0.533 and -0.396 | -0.057 and -0.187 | 0.91 and 0.768 | -0.774 and -0.96 | 1.62 and -0.0008 | -1.09 and -1.41 | -2.67 and -1.87 | -0.906 and -1.52
14 | C=CCN(Cc1ccccc1)C(=O)C(c1cccs1)N(C(=O)/C=C\C(=O)O)c1c(Cl)cccc1CO (stereo not given) | -0.248 and -1.84 | 0.0723 (inactive) and -1.07 (inactive) | -0.437 and -0.491 | -0.155 and -0.0772 | -0.393 and -0.843 | -0.665 and -0.537 | -0.657 and -0.277 | -0.84 and -2.12 | -1.64 and -2.62 | -1.52 and -1.86
